# The entries come from a sample that favours hits as a whole.
# TTR transcr act: TTR transcription activators in neuroblastoma reporter cells, primary screen, cell-based, luminescence, SH-SY5Y, TTR promoter Gaussia luciferase; 100% = recombinant luciferase protein wells; activation, % at 16.7 µM; 1.3% of 92,000 active; AID 1117267, 2014;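 active = activation above the mean of all tested compounds plus 3 SD, cut at about 9.5% in these data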;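 note: cells exposed to compounds for one day before reading; 0% = median of all test compound wells on the plate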
# TTR inh HuH7: TTR promoter reporter inhibitors in hepatoma cells, counter-screen for TTR transcription activator project, cell-based, luminescence, HuH7 hepatoma; shares compounds with TTR transcr act; HuH7 TTR promoter-Gaussia luciferase reporter; inhibition, % at 16.7 µM; 4% of 1,100 active; AID 1117279, 2014;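 active = average inhibition above the solvent-only control wells' mean plus 3 SD, cut at about 15% in these data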;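 note: 0% = cells with DMSO only and 100% = cells with inhibitor control FD; inhibitors lower well luminescence so higher value means more inhibition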
# TTR act confirm: TTR transcription activators, retest, confirmation, cell-based, luminescence, SH-SY5Y, triplicate; shares compounds with TTR transcr act; SHSY5Y TTR promoter Gaussia luciferase; 100% = purified Lucia enzyme wells, no cells; activation, % at 16.7 µM; 1,100 tested, under 10 active;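 active = mean activation above a set limit taken from the earlier primary screen, cut at about 11% in these data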;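 note: 0% = DMSO-treated cells and 100% = recombinant Lucia luciferase without cells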
# Numbers without * were called inactive.
SMILES,TTR transcr act,others
Cc1cc2c(NC(=O)Nc3ccc(C(F)(F)F)cc3)cccc2nn1,0,
CN(Cc1ccno1)Cc1cn(Cc2ccccc2)nc1-c1ccc2c(c1)OCO2,0,
CCC1(C)C2(C#N)C(N)=NC(OC)(OC)C12C#N (stereo not given),16*,TTR inh HuH7=-4;TTR act confirm=-1
Cc1cc(SCC(=O)O)nc2ccccc12,30*,TTR inh HuH7=-2;TTR act confirm=1
COc1ccc(Nc2nc(C)cc(C)c2C(N)=O)cc1,-2,
c1ccc(-c2nnc(CSc3nnc(-c4cccs4)o3)o2)cc1,1,
O=C(NCC1CCCO1)c1ccc2c(=O)n(Cc3ccc(Cl)cc3)c(=S)[nH]c2c1 (stereo not given),0,
Cc1cccc(N(C)c2ncnc3onc(-c4ccc(F)cc4)c23)c1C,13*,TTR inh HuH7=25*;TTR act confirm=0
CC1(C)CC(=O)C=C(c2ccc(I)cc2)C1,2,
CN(CCCOC(=O)c1cccs1)C1CN(Cc2cn(Cc3ccccc3Cl)nn2)S(=O)(=O)C1 (stereo not given),-1,
O=C(Nc1ccccc1)OCCN1CCCC12CCC(c1ccccc1)CC2 (stereo not given),0,
CCCSc1cc(=O)n(-c2ccccc2)nc1C(=O)O,0,
COc1ccc(CN(CC2CCC(C(=O)O)CC2)C(=S)Nc2ccc(C)c(Cl)c2)cc1 (stereo not given),0,
Cc1cc2oc(C(=O)N(Cc3ccc(N(C)C)cc3)CC3CCCO3)c(C)c2cc1C (stereo not given),51*,TTR inh HuH7=-10;TTR act confirm=0
CN(C)CC(=O)c1c(N)n(Cc2ccccc2)c(=O)n(C)c1=O,0,
C=CCN1C/C(=C/c2ccccc2)N2C(=O)CC(c3ccccc3)N=C12 (stereo not given),11*,TTR inh HuH7=-18;TTR act confirm=1
COc1ccc(-c2cn(CCO)c(-c3ccc(Cl)nc3)n2)cc1,-2,
Cc1csc(NC(=O)C2CC(=O)N(c3ccc(C)c(C)c3)C2)n1 (stereo not given),-1,
COCCCNC(=O)C[C@H]1C[C@@]2(C(=O)OC)C(=C[C@H](COCc3ccccc3)O[C@@H]2C)N(Cc2cccc3ccccc23)C1=O,-2,
Cc1cccc(C)c1NC(=O)CN(C)C(=O)c1cccc(S(=O)(=O)N2CCN(c3ccccc3)CC2)c1,0,
Cc1cccc(CNC(=S)OCCN2CCCC23CCC(c2ccccc2)CC3)c1 (stereo not given),0,
O=S1(=O)c2c(cccc2N2CCC[C@@H]2CO)OCCCN1C1CC1,0,
Cc1noc(C)c1COC(=O)c1cc(=O)[nH]c2ccccc12,31*,TTR inh HuH7=-17;TTR act confirm=0
O=C(COc1ccc(-n2cnnn2)cc1)Nc1ccc(F)c(F)c1,13*,TTR inh HuH7=-18;TTR act confirm=1
O=S1(=O)c2ccc(N3CCC[C@@H]3CO)cc2O[C@H]2CCN1C2,0,
SMILES,TTR transcr act,others
CC(=O)c1cccc(NC(=O)NNC(=O)c2ccc(-c3ccccc3)cc2)c1,1,
CCCc1c(O)nc(SC2CC(=O)N(c3ccc(C)c(Cl)c3)C2=O)[nH]c1=O (stereo not given),12*,TTR inh HuH7=-6;TTR act confirm=0
Cc1cccc(NC(=O)CN(CC2CCCO2)C(=O)c2oc3ccc(F)cc3c2C)c1C (stereo not given),7,
CN(C)NC(=S)NC1CCS(=O)(=O)C1 (stereo not given),-2,
NC(=O)c1csc(CCNC(=O)c2ccccc2)n1,0,
CC(C)c1cc(-c2cc(-c3ccc(Cl)cc3)on2)nc(NC2CCCC2)n1,0,
O=C(Nc1c(C(=O)N2CCCCC2)cnn1-c1ccccc1)c1ccccc1,5,
Cc1ccc(C(=O)Nc2nnc(-c3ccco3)o2)cc1,6,
O=C(Nc1cccc(Cl)c1)Nc1ccc2c(c1)C(=O)OC2,2,
COc1ccc(-n2cc(COC(=O)NCCc3ccccc3)nn2)cc1,11*,TTR inh HuH7=-8;TTR act confirm=-1
CCOc1ccc(/C=N/n2nnnc2N)cc1O,1,
CN(C)c1cccc(-c2nccc(N3CCC(C(N)=O)CC3)n2)c1,-2,
COc1ccc(Cn2ccc3ccc(-c4ccc5ccn(C(=O)C6CC6)c5c4)cc32)cc1,2,
CCOC(=O)C1(CC)NC(c2ccc(OC)c(OC)c2)C2C(=O)N(c3cccc(C(C)=O)c3)C(=O)C21 (stereo not given),9,
Cc1ccc(S(=O)(=O)n2nc(C)c(C#N)c2N)cc1,3,
CCC1CCc2sc(C(=O)Nc3cc(S(=O)(=O)N4CCOCC4)ccc3OC)cc2C1 (stereo not given),0,
O=C(Nc1cccc(C(=O)Nc2ccc(Br)cc2)c1)c1ccccc1,2,
CN(c1ccccc1)S(=O)(=O)c1cccc(NC(=O)CSc2ncc(C(F)(F)F)cc2Cl)c1,2,
O=C(CCSCCC(=O)NCC1CCCO1)NCC1CCCO1 (stereo not given),-1,
O=C(Cn1cnc([N+](=O)[O-])n1)N/N=C/c1ccc2ccccc2c1,1,
CC(=O)N1CCN(S(=O)(=O)c2ccc(Cl)cc2F)CC1,1,
On1c(-c2ccccc2)nc2ccccc21,11*,TTR inh HuH7=-8;TTR act confirm=0
COc1ccc(CNC(=O)OC2CC3CC2[C@H]2CCCCN2C3=O)cc1 (stereo not given in full),-1,
COC(=O)[C@]12CCCCC=C1N(Cc1ccc(OC)cc1)C(=O)[C@@H]2CC(=O)NCc1cccc(C(F)(F)F)c1,1,
Cc1ccc(Cl)cc1NC(=O)CN1CCOCC1,4,
SMILES,TTR transcr act,others
CCCn1c(=O)c(Cc2ccccc2)c(O)c2ccccc21,11*,TTR inh HuH7=-12;TTR act confirm=-1
N#Cc1cccc(NC(=O)OC2CC3CC2[C@H]2CCCCN2C3)c1 (stereo not given in full),-1,
Cc1cccc(C)c1NC(=O)CNc1ncnc2sc(C)c(C)c12,4,
COC(=O)c1sccc1-n1cc2c(c1-c1ccccc1)c(=O)n(C)c(=O)n2C,-1,
COc1cccc(Cn2ncc3c4sc(S(C)=O)cc4n(C)c3c2=O)c1 (stereo not given),5,
Cc1ccc(C#N)c(SCc2cc3c(cc2Cl)OCO3)n1,6,
COc1ccc(CNC(=O)C2CCCN2S(=O)(=O)c2ccc(Cl)cc2)cc1 (stereo not given),13*,TTR inh HuH7=-12;TTR act confirm=0
CC(=O)N1Cc2cc(C(=O)NCC(F)(F)F)nc(-c3cccc(-c4cc5ccccc5o4)c3)c2[C@H]1CCO,-1,
CN1OC[C@@H]2CN(S(=O)(=O)c3cccc4ccccc34)[C@H](c3ccc(-c4cccnc4)cc3)C[C@@H]21,-2,
CCOC(=O)C1(C(=O)OCC)NC(=O)CC1C(C)C (stereo not given),3,
COc1ccc(S(=O)(=O)Nc2cc3c4c(c2)CCN4C(=O)CC3)cc1OC,-1,

# From PubChem
